Data from paper PMC9838217, “Structure of SALL4 zinc finger domain reveals link between AT-rich DNA binding and Okihiro syndrome”.
Changes are numbered by the printed parent chain.

Columns and labels:
Assay in all cases: HT-SELEX; high values mean tight binding
Settings in all cases: protein: recombinant; vector His6-GST; dsDNA, one strand shown
[1] = target: T1, SALL4 ZFC4 WT (HT-SELEX) (Mus musculus, UniProt Q8BX22 870-940)
T1 sequence: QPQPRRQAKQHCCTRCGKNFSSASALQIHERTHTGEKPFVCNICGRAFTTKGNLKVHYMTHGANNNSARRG
Outline: (§1)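 DNA from a random library (1.5 µg in the first cycle, 200 ng afterwards) was incubated with purified recombinant mouse SALL4 zinc finger cluster 4, residues 870–940 (1 µg), for 10 min at room temperature in 100 µl buffer: 10 mM Tris–HCl pH 7.5, 50 mM NaCl, poly(dI-dC), DTT. Bound complexes were pulled down on Ni2+ beads, washed and PCR-amplified, and the selection was repeated for up to 6 cycles in triplicate. MiSeq reads were scanned for 6-mers, and binding signal is each canonical k-mer's read fraction as fold change over the initial random library.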

[2] = target: T2, SALL4 ZFC4 R900W (HT-SELEX) (Mus musculus, UniProt Q8BX22 870-940, R900W)
T2 sequence: T1 sequence with R31W
Outline: as §1

[3] = target: T3, SALL4 ZFC4 G921D (HT-SELEX) (Mus musculus, UniProt Q8BX22 870-940, G921D)
T3 sequence: T1 sequence with G52D
Outline: as §1

| Sequence | binding signal [1] [fold-change vs cycle 0] | binding signal [2] [fold-change vs cycle 0] | binding signal [3] [fold-change vs cycle 0] |
| --- | --- | --- | --- |
| CACTTC | 0.777 ± 0.0329 | 0.925 ± 0.0515 | 0.946 ± 0.0498 |
| CTCTTC | 1.02 ± 0.0449 | 1.24 ± 0.0397 | – |
| CATGAA | 1.36 ± 0.0383 | 1.4 ± 0.0692 | – |
| AGGTAA | 1.45 ± 0.0617 | 1.58 ± 0.118 | – |
| CATTTA | 1.86 ± 0.0709 | 1.83 ± 0.108 | 1.69 ± 0.163 |
| GCTAAC | 0.704 ± 0.0424 | 0.792 ± 0.0586 | 0.89 ± 0.0355 |
| AATCCT | 1.47 ± 0.0694 | 1.58 ± 0.0929 | – |
| ATTGGA | 1.3 ± 0.0815 | 1.36 ± 0.0818 | 1.33 ± 0.0804 |
| AGTCAG | 0.822 ± 0.0342 | 0.958 ± 0.0579 | – |
| AAACGA | 1.06 ± 0.0291 | – | – |
| CCTATA | 1.35 ± 0.0444 | 1.4 ± 0.0411 | – |
| AACTAG | 1.31 ± 0.0615 | 1.4 ± 0.0768 | – |
| AAAATA | 3.77 ± 0.346 | 2.25 ± 0.159 | 1.96 ± 0.218 |
| AAAGTC | 1.1 ± 0.0483 | 1.25 ± 0.0636 | 1.24 ± 0.0652 |
| AAAGAT | 2.08 ± 0.0847 | 2.1 ± 0.102 | 1.84 ± 0.163 |
| AAGGAT | 1.54 ± 0.0522 | 1.72 ± 0.118 | – |
| ATCCGA | 0.684 ± 0.0383 | 0.781 ± 0.0221 | 0.89 ± 0.0142 |
| GAGGAA | 0.874 ± 0.0788 | 1.03 ± 0.0537 | – |
| AATACC | 1.3 ± 0.0373 | 1.33 ± 0.0245 | – |
| CTCGAC | 0.348 ± 0.0179 | 0.396 ± 0.0285 | 0.539 ± 0.0655 |
| AACTGA | 1.35 ± 0.0349 | 1.44 ± 0.0702 | – |
| AATCAG | 1.32 ± 0.0871 | 1.38 ± 0.0901 | – |
| GAACAA | 1.17 ± 0.0569 | 1.32 ± 0.0741 | 1.28 ± 0.0879 |

| Sequence | binding signal [1] [fold-change vs cycle 0] | binding signal [2] [fold-change vs cycle 0] | binding signal [3] [fold-change vs cycle 0] |
| --- | --- | --- | --- |
| ACTTCA | 1.4 ± 0.0494 | 1.53 ± 0.0862 | – |
| GAGGGA | 0.53 ± 0.0239 | 0.609 ± 0.0584 | 0.684 ± 0.0537 |
| ATGGTG | 0.792 ± 0.0243 | 0.882 ± 0.0384 | 0.941 ± 0.0443 |
| AAGGTA | 1.42 ± 0.048 | 1.59 ± 0.0717 | – |
| AAGATG | 1.395 ± 0.00326 | 1.5 ± 0.0687 | – |
| GCTTGA | 0.627 ± 0.00807 | 0.737 ± 0.0133 | 0.831 ± 0.0377 |
| AAGGGT | 0.858 ± 0.0423 | 1.01 ± 0.023 | – |
| ACATGT | 1.28 ± 0.0279 | 1.4 ± 0.0207 | – |
| ACCGTA | 0.728 ± 0.0197 | 0.818 ± 0.0316 | 0.868 ± 0.0103 |
| GAAAAC | 1.08 ± 0.0562 | 1.19 ± 0.062 | – |
| AGCATA | 1.26 ± 0.0848 | 1.27 ± 0.0243 | – |
| GATCAA | 1.21 ± 0.0612 | 1.36 ± 0.014 | – |
| CGTATC | 0.723 ± 0.0291 | 0.818 ± 0.0282 | 0.89 ± 0.0234 |
| CTATTA | 2.26 ± 0.136 | 2.05 ± 0.132 | 1.81 ± 0.165 |
| ATGTAG | 1.34 ± 0.0549 | 1.41 ± 0.0727 | – |
| ACTAGG | 0.871 ± 0.0329 | 1.01 ± 0.0248 | – |
| CAGTTA | 1.43 ± 0.0431 | 1.46 ± 0.0224 | 1.36 ± 0.0634 |
| CCACAA | 0.612 ± 0.0144 | 0.71 ± 0.0271 | 0.759 ± 0.0161 |
| TCTTAA | 2.07 ± 0.0682 | 2.14 ± 0.15 | 1.86 ± 0.222 |
| ATGTCG | 0.521 ± 0.0491 | 0.603 ± 0.00997 | 0.73 ± 0.0508 |
| AGACGA | 0.675 ± 0.0154 | 0.786 ± 0.0316 | 0.86 ± 0.0237 |
| ATTGAG | 1.27 ± 0.0638 | 1.38 ± 0.0358 | 1.36 ± 0.122 |
| CACCAA | 0.692 ± 0.0333 | 0.776 ± 0.0234 | 0.859 ± 0.0335 |

| Sequence | binding signal [1] [fold-change vs cycle 0] | binding signal [2] [fold-change vs cycle 0] | binding signal [3] [fold-change vs cycle 0] |
| --- | --- | --- | --- |
| AGTTAA | 1.95 ± 0.0954 | 2.13 ± 0.114 | 1.84 ± 0.201 |
| AGGGTG | 0.486 ± 0.0118 | 0.567 ± 0.0247 | 0.648 ± 0.0341 |
| GGTGAC | 0.454 ± 0.0238 | 0.526 ± 0.0318 | 0.642 ± 0.0609 |
| GCTTCA | 0.635 ± 0.0338 | 0.769 ± 0.0139 | 0.8419 ± 0.0056 |
| CCGATA | 0.671 ± 0.053 | 0.717 ± 0.0449 | 0.816 ± 0.0546 |
| CAGCTA | 0.637 ± 0.0596 | 0.727 ± 0.0267 | 0.82 ± 0.0545 |
| ATTTTA | 3.12 ± 0.229 | 2.24 ± 0.131 | 1.98 ± 0.2 |
| GCACAA | 0.447 ± 0.00967 | 0.507 ± 0.00524 | 0.634 ± 0.0509 |
| CGTCTA | 0.63 ± 0.0233 | 0.702 ± 0.0194 | 0.79 ± 0.0202 |
| CTTGTA | 1.27 ± 0.0539 | 1.44 ± 0.0511 | 1.33 ± 0.0845 |
| TCGCAA | 0.451 ± 0.0135 | 0.483 ± 0.00786 | 0.616 ± 0.0634 |
| AGCCAT | 0.592 ± 0.0288 | 0.664 ± 0.00758 | 0.778 ± 0.0611 |
| ACCCGA | 0.382 ± 0.00644 | 0.46 ± 0.0102 | 0.576 ± 0.0588 |
| ATTCGC | 0.463 ± 0.033 | 0.495 ± 0.0145 | 0.637 ± 0.0822 |
| TATGAA | 3.56 ± 0.299 | 2.1 ± 0.116 | 1.85 ± 0.171 |
| AGAGTA | 1.47 ± 0.0798 | 1.61 ± 0.0906 | 1.46 ± 0.121 |
| CCCAAG | 0.456 ± 0.0184 | 0.532 ± 0.00725 | 0.619 ± 0.0423 |
| AGTCAC | 0.789 ± 0.043 | 0.9321 ± 0.00858 | 0.975 ± 0.0241 |
| ATCAAC | 1.34 ± 0.0602 | 1.45 ± 0.0864 | 1.42 ± 0.0753 |
| CAAGTC | 0.742 ± 0.0124 | 0.878 ± 0.025 | 0.942 ± 0.0196 |
| AAGATT | 2.05 ± 0.0988 | 2.08 ± 0.121 | 1.88 ± 0.183 |
| AATCCG | 0.616 ± 0.0217 | 0.698 ± 0.0254 | 0.798 ± 0.0327 |
| GGAACC | 0.444 ± 0.034 | 0.539 ± 0.0289 | 0.622 ± 0.0467 |

| Sequence | binding signal [1] [fold-change vs cycle 0] | binding signal [2] [fold-change vs cycle 0] | binding signal [3] [fold-change vs cycle 0] |
| --- | --- | --- | --- |
| GCTTAA | 1.02 ± 0.0584 | 1.15 ± 0.0607 | 1.12 ± 0.048 |
| CCACTA | 0.774 ± 0.0352 | 0.855 ± 0.0167 | 0.895 ± 0.0113 |
| ATGACA | 1.36 ± 0.0915 | 1.41 ± 0.0578 | 1.39 ± 0.11 |
| GTAGTA | 1.29 ± 0.036 | 1.41 ± 0.0747 | 1.33 ± 0.0906 |
| ATTCAA | 1.94 ± 0.125 | 1.97 ± 0.115 | 1.79 ± 0.158 |
| ACTCAG | 0.865 ± 0.0453 | 0.97 ± 0.0144 | 0.994 ± 0.0115 |
| CTTCTC | 0.952 ± 0.0502 | 1.11 ± 0.0917 | 1.07 ± 0.0618 |
| ATCGTC | 0.685 ± 0.0177 | 0.755 ± 0.0322 | 0.852 ± 0.0307 |
| ATCCAC | 0.828 ± 0.0223 | 0.953 ± 0.0135 | 0.986 ± 0.0515 |
| AAACTA | 1.88 ± 0.106 | 1.85 ± 0.13 | 1.68 ± 0.169 |
| ATATAA | 4.98 ± 0.592 | 2.65 ± 0.229 | 2.24 ± 0.302 |
| CCGTAA | 0.687 ± 0.0267 | 0.78 ± 0.0395 | 0.825 ± 0.0254 |
| AAGTTC | 1.29 ± 0.0532 | 1.44 ± 0.0457 | 1.36 ± 0.0438 |
| ACCGGA | 0.381 ± 0.0137 | 0.447 ± 0.0161 | 0.56 ± 0.0517 |
| CAATTC | 1.19 ± 0.016 | 1.29 ± 0.063 | 1.25 ± 0.0527 |
| ATGAAC | 1.5 ± 0.0592 | 1.55 ± 0.0999 | 1.47 ± 0.0678 |
| CCTATC | 0.811 ± 0.0304 | 0.939 ± 0.00665 | 0.994 ± 0.0224 |
| ACCGTG | 0.361 ± 0.00928 | 0.456 ± 0.013 | 0.547 ± 0.0682 |
| AACGCT | 0.549 ± 0.0698 | 0.603 ± 0.0229 | 0.738 ± 0.0676 |
| TGTGAA | 1.23 ± 0.0362 | 1.38 ± 0.0419 | 1.29 ± 0.0621 |
| GAGAGC | 0.363 ± 0.00861 | 0.422 ± 0.0138 | 0.588 ± 0.0466 |
